Shown is part of a subset that was picked to be rich in hits.
ST2 inh = inhibitors of human ST2 (IL1RL1) binding to IL-33, primary screen, biochemical, AlphaLISA; inhibition, % for hits at 17 µM; AlphaLISA ST2-Fc/biotin-IL-33 interaction, 1 h; Interleukin-1 receptor-like 1 (Homo sapiens), Q01638; hit rate 2.3% among 78,000; in the data active = inhibition above about 30%
Hits are given with their value; 0 = inactive; ! = a repeat was not active.

SMILES	ST2 inh
CCOC(=O)c1c(NC(=O)c2ccco2)sc2c1CCN(C(C)C)C2	0
COc1ccc(C(=O)N2CCCc3ccccc32)cc1	0
CCOC(=O)N1CCN(C(=O)c2ccc(N3CCC(NCCc4cccs4)CC3)cc2)CC1	0
N#CC1=C(N)n2c(s/c(=C\c3ccco3)c2=O)=C(C#N)C1c1ccco1 (stereo not given)	37%
COc1ccc(CNC(=O)c2sc3ccccc3c2Cl)cc1	0
COc1ccc(C)cc1S(=O)(=O)N1CCN(c2nc(C)cc(N3CCCC3)n2)CC1	0
COc1ccccc1N1CCN([C@H]2[C@@H]3OC[C@@H](O3)[C@@H](NCc3cnc4ccccc4c3)[C@@H]2O)CC1	30%
CCS(=O)(=O)N1CCN(C(=O)Cc2ccccc2)CC1	0
CN1CCC(N(C)Cc2cccs2)CC1	0
NNc1nnc2c(n1)[nH]c1ccc(Br)cc12	0
COc1cc(NC(=O)c2sc3nc(-c4ccc(F)cc4)ccc3c2N)cc(OC)c1OC	0
COc1ccc(C(=O)Nc2cccc(NC(=O)c3ccccc3Cl)c2)cc1[N+](=O)[O-]	0
COc1cccc(/C=C2/SC(N3CCCC3)=NC2=O)c1OC	0
Cc1ccccc1OCc1nc(C#N)c(N2CCCC2)o1	71.0%
CNC(=O)C1CCC(Cn2c(=O)c3sccc3n(CC(=O)N3CCCC3)c2=O)CC1 (stereo not given)	0
O=C(Nc1ccc2oc(-c3ccncc3)nc2c1)c1ccc(-c2ccccc2)o1	41.0%
COc1ccc(-c2nc(-c3cc4c(ccc5ccccc54)oc3=O)cs2)cc1	0
O=[N+]([O-])c1cc(Cl)ccc1NCCNCCO	0
CC1CCN(c2nc3c(c(=O)n(C)c(=O)n3C)n2Cc2c(F)cccc2Cl)CC1	0
O=C(Nc1ccc(S(=O)(=O)N2CCCC2)cc1)C(F)(F)F	0
N#Cc1c(-c2ccccc2)cc(-c2cccs2)nc1Br	0
Cc1ccc(NC(=O)c2cccc(F)c2)cc1[N+](=O)[O-]	0
O=C1NC(=O)c2cc(N=Cc3ccc(Cl)cc3)ccc21	0
Cc1ccc(O)c(CCc2ccc(O)c(S(=O)(=O)O)c2)n1	0
O=C(Nc1cccc([N+](=O)[O-])c1)c1ccccc1Cl	0
SMILES	ST2 inh
c1ccc2ncc(-c3cncnc3)cc2c1	0
CCOc1ccc(N=CNc2ccc(OCC)cc2)cc1	0
N/C(=N/OC(=O)c1ccc2c(c1)OCO2)c1cccnc1	0
COc1cccc(-c2ccc(C(=O)NC(C)c3nncn3C)o2)c1 (stereo not given)	0
O=C(Nc1c2c(nn1-c1ccc(Cl)cc1)CSC2)c1ccccc1Cl	0
COc1cccc(/C=C2/C(=O)NN(c3ccccc3)C2=O)c1OC	0
O=C(COc1ccc(Br)cc1)N1CCCC1	0
Cc1ccc(C)c(-c2csc(Nc3ncccn3)n2)c1	0
Cc1cc(-c2ccco2)n(-c2ccccc2)n1	0
COCCNC(=O)c1cc2cc3ccc(C)cc3nc2s1	0
CCCC1COCCN1C(=O)c1cc(=O)c2ccccc2o1 (stereo not given)	40%
Cc1ccc(-n2cccc2)cc1[N+](=O)[O-]	31%
NC(=O)CSc1nc2c([nH]c3ccccc32)c(=O)n1-c1ccc(Cl)cc1	0
N#Cc1nc(COc2ccc(Br)cc2)oc1N1CCCCC1	64.0%
Cc1ccc(-n2nc3ccc(NC(=O)COc4ccccc4)cc3n2)cc1Cl	0
CN(CCn1cccn1)c1nc(-c2cccnc2)nc2c1cnn2C	0
O=C(Nc1nnc(-c2ccc(F)cc2)s1)c1ccc(Cl)cc1	0
COc1ccc(N2CCN(C(=O)CNS(=O)(=O)c3cccs3)CC2)cc1	0
c1ccc(N=c2scc(-c3ccccc3)n2Cc2ccco2)cc1	62%
O=C(Nc1nnc(SCC(=O)N2CCCC2)s1)c1ccc([N+](=O)[O-])cc1	0
CCCN(Cc1cccc([N+](=O)[O-])c1)CC1CC1	96.0%
CCOC(=O)C1CCCN(C(=O)c2cn(C)c(=O)c3cc(OC)c(OC)cc23)C1 (stereo not given)	35.0%
COc1ccc(CNC(=O)c2cc3cc4ccc(OC)cc4nc3o2)cc1	0
Cc1ccc2oc(-c3ccoc3)cc(=O)c2c1	0
O=C(Nc1ccc(N2CCCC2)cc1)c1cc(Br)ccc1Cl	34%
Cn1c(=O)cc2c3c(c(Nc4ccccc4)ccc31)C(=O)c1ccccc1-2	40.0%
Cc1ccc2ccc(C(Nc3ccccn3)c3cccnc3)c(O)c2n1 (stereo not given)	0
O=C1S/C(=C\c2ccc(O)cc2)C(=O)N1c1ccc(O)cc1	0
Cc1ccccc1-n1nc(-c2ccc(N)cc2)cc1N	0

Bioassay records: PubChem BioAssay, Paczesny and Yang Labs, IUPUI and University of Michigan
